# Hit rate of the full screen: of about 2,400 compounds, about 180 (7.5%) were called active. This is one part of a sample in which actives are shown more often than they occur.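 The calls were made as follows: active = readout below zero, meaning a drop past 3 SD under the dofetilide-free negative control mean; inactive = the rest.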
# Target: Potassium voltage-gated channel subfamily KQT member 2 (Rattus norvegicus) (UniProt O88943)
# Test: rat KCNQ2 channel inhibition by compounds alone, confirmation, counter-screen for hERG block protector project, cell-based, CHO, FluxOR thallium flux (AID 1946)
# Conditions: CHO-KCNQ2 cells, FluxOR thallium flux fluorescence; at 10 µM; active compounds read low; zero marks the 3-SD hit cutoff
# Sequence of Potassium voltage-gated channel subfamily KQT member 2 (Rattus norvegicus) (O88943 whole entry, looked up): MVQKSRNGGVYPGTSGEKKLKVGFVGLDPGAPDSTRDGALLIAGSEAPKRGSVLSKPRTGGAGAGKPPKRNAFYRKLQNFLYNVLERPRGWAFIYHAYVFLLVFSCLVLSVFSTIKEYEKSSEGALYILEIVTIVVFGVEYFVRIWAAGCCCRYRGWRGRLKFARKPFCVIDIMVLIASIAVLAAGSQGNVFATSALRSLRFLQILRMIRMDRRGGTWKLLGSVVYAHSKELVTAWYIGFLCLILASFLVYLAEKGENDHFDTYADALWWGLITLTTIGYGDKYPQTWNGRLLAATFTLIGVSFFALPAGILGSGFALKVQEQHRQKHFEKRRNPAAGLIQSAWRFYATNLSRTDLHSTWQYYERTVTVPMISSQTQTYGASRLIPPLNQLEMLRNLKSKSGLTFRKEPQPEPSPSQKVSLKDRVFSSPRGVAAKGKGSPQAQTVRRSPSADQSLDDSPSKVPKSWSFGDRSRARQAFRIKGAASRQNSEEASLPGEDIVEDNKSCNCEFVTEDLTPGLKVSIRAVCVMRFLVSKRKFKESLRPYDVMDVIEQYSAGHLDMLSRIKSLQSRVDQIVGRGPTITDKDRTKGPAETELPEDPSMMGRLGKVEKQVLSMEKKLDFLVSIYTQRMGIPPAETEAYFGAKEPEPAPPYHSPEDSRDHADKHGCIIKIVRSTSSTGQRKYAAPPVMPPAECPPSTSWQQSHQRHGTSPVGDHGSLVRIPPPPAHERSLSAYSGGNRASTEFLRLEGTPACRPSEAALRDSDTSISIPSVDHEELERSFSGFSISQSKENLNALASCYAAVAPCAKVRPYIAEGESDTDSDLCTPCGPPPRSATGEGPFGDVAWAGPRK
row,Compound,activity change vs negative control
1,Cc1ccc(Cn2nnc3c(=O)n(CC(=O)N4CCCc5ccccc54)cnc32)cc1,13% (inactive)
2,COc1ccc(N(CC(=O)NCc2cccnc2)S(=O)(=O)c2ccccc2[N+](=O)[O-])c(OC)c1,4.1% (inactive)
3,O=C(N/N=C/c1cc([N+](=O)[O-])ccc1O)c1ccc(COc2ccc3c(c2)CCC3)o1,-19.7% (active)
4,CC(/C=C1\SC(=S)N(NS(=O)(=O)c2ccccc2)C1=O)=C\c1ccccc1,47.5% (inactive)
5,CCOC(=O)Cc1csc(NC(=S)NC(=O)c2ccccc2Br)n1,38.6% (inactive)
6,CN(C)Cc1c(C(=O)N/N=C/c2ccccc2OCc2c(F)cccc2Cl)nnn1-c1nonc1N,-0.5% (active)
7,CCN(CC)CCCN1C(=O)c2oc3ccccc3c(=O)c2C1c1cccs1 (stereo not given),44.2% (inactive)
8,Cc1sc2ncnc(SCC(=O)c3ccc(O)cc3O)c2c1C,24.3% (inactive)
9,O=C(CSc1nnc(-c2ccncc2)o1)c1cccc([N+](=O)[O-])c1,-7.8% (active)
10,O=C(COc1ccc(Cl)cc1Cl)Nc1cccnc1,11% (inactive)
11,Cc1ccc(Nc2cc(C)nn2-c2nc(C)cc(=O)[nH]2)cc1,83.1% (inactive)
12,O=c1c2ccc(Cl)cc2nc(-c2cccc(C(F)(F)F)c2)n1O,141% (inactive)
13,O=C1NC(=O)/C(=C/c2cc3c(cc2Br)OCO3)S1,-0.8% (active)
14,Cc1ccc(NC(=O)CSc2nnc(-c3cccnc3)n2-c2ccc(C)cc2)cc1,12.3% (inactive)
15,C=CCn1c(N2CCCCCC2)nc2c1c(=O)n(C)c(=O)n2C,15.6% (inactive)
16,O=C(NC(=S)Nc1ccccc1)c1ccc(Br)o1,34.7% (inactive)
17,CCSc1nnc(NC(=O)CC(C)C)s1,10.8% (inactive)
18,Cc1ccc(/C=N/Nc2ccc(C(=O)O)cc2)o1,5.5% (inactive)
19,C=CCn1c(=S)[nH]c2cc(-c3ccccc3)sc2c1=O,17.5% (inactive)
20,O=C(CNC(=O)c1ccccc1)NCc1ccc(Cl)cc1,10.8% (inactive)
21,CSc1ccc(S(=O)(=O)N2CCC(C(=O)Nc3ccccc3C(F)(F)F)CC2)cc1,-0.2% (active)
22,CCOC(=O)c1cnn(-c2nc(SC)nc3sc4c(c23)CCCC4)c1N,5.9% (inactive)
23,Oc1ccc(Cl)cc1C1=NNC(c2cccs2)C1 (stereo not given),36.9% (inactive)
24,COc1cccc(/C=N/Nc2nc3ccccc3[nH]2)c1O,24.7% (inactive)
25,CCC(=O)N(CC)c1nc(-c2ccc(OC)cc2)cs1,60.4% (inactive)

row,Compound,activity change vs negative control
1,O=c1c(O)c(-c2ccc3c(c2)OCO3)oc2ccccc12,35% (inactive)
2,O=C(NC(=S)N1CCc2ccccc21)c1ccccc1Br,126% (inactive)
3,Cc1ccc(-c2nc3ccc(Cl)cc3c(=O)n2O)cc1,118% (inactive)
4,CN1C(=O)/C(=N/OC(=O)c2ccccc2)c2ccccc21,8% (inactive)
5,O=c1cc(-c2c(F)c(F)c(F)c(F)c2F)oc2ccccc12,41.6% (inactive)
6,COc1ccc2c(c1)O[C@@H](c1cccc(C(F)(F)F)c1)[C@H](OC(=O)NCCc1ccc(OC)c(OC)c1)C2=O,20.4% (inactive)
7,COC(=O)CNC(=S)NC(=O)c1ccc(C(C)(C)C)cc1,1.6% (inactive)
8,S=c1nn[nH]n1C12CC3CC(CC(C3)C1)C2,36.2% (inactive)
9,N/C(=N\OS(=O)(=O)c1cccc([N+](=O)[O-])c1)c1ccncc1,29.1% (inactive)
10,Cc1ccc(/C=C/C(=O)C2C(=O)c3ccccc3C2=O)cc1,69.5% (inactive)
11,Cc1ccc(NC(=O)C(=O)NNC(=O)c2cccs2)cc1,83.8% (inactive)
12,CC1=CC(=O)C(C(C)C)=CC1=NC(=O)c1ccc(C)cc1,-1% (active)
13,CSc1nc2c(c(=O)[nH]1)C(c1ccccc1Cl)CC(=O)N2 (stereo not given),1.5% (inactive)
14,COCC(=O)Nc1cc(C)cn(Cc2c(F)cccc2Cl)c1=O,-0.6% (active)
15,Nn1c(SCC(=O)Nc2ccc(F)cc2)nnc1C1CCCCC1,-0.5% (active)
16,Cc1ccc(-c2csc(=S)[nH]2)cc1,106% (inactive)
17,OC(CNCC(c1ccc(Cl)cc1Cl)c1c[nH]c2ccccc12)c1ccccc1 (stereo not given),-12% (active)
18,COc1ccc(NC(=O)N2CCN(c3ccc([N+](=O)[O-])cc3)CC2)cc1OC,8.2% (inactive)
19,O=C(NC(=S)NCc1ccccc1)c1cccs1,36.9% (inactive)
20,CCn1nnnc1SCC(=O)N1c2ccccc2Sc2ccccc21,5.3% (inactive)
21,Cc1ccc(N/C=C/C(=O)c2cccs2)cc1,5% (inactive)
22,Cc1cccc(N2C(=O)C(O)=C(C(=O)c3cccs3)C2c2cccc(Oc3ccccc3)c2)n1 (stereo not given),11.3% (inactive)
23,O=C(CCc1ccccc1)Nc1nnc(-c2ccccn2)o1,-2.9% (active)
24,C=CCOc1ccccc1/C=c1\sc2nc(=O)c(C)nn2c1=O,6.3% (inactive)
25,CCC1=NN(C(=O)c2ccc(Cl)cc2)C(O)(c2ccccc2)C1 (stereo not given),-0.9% (active)

row,Compound,activity change vs negative control
1,COc1ccccc1NC(=O)C1CCCN1C(=O)Nc1ccc(F)cc1 (stereo not given),1.7% (inactive)
2,CCOC(=O)C1=NN(C(=O)c2ccccc2)C(O)(c2ccc(C)cc2)C1 (stereo not given),32% (inactive)
3,CCCN(CCC)C(=S)NC(=O)c1ccc(Cl)cc1Cl,78% (inactive)
4,O=C(CNCC1CCCO1)N1CCCCCC1 (stereo not given),8.2% (inactive)
5,Cc1ccnc(SCCn2c(N3CC(C)OC(C)C3)nc3c2c(=O)n(C)c(=O)n3C)n1 (stereo not given),-2% (active)
6,Cc1cccnc1NC(=O)c1csnn1,14.2% (inactive)
7,Cc1[nH]c(-c2ccccn2)nc(=S)c1Cl,107% (inactive)
8,Cc1csc(NC(=O)c2cc3c(s2)CCCC3)n1,49.2% (inactive)
9,Cn1cc(/C=N/n2cnc3scc(-c4ccc(Cl)cc4)c3c2=O)c2ccccc21,9% (inactive)
10,COc1ccc(C(=O)NNC(=O)C(=O)Nc2cccc3ccccc23)cc1,80.5% (inactive)
11,O=c1c2ccccc2[nH]c(=S)n1CCC1=CCCCC1,49.3% (inactive)
12,Cc1cc(C)c2nc(NC(=O)C3CCCO3)sc2c1 (stereo not given),-2.4% (active)
13,CC(NC(=O)NC1CCCCC1)c1ccc2c(c1)OCO2 (stereo not given),72.4% (inactive)
14,O=C(NC(=S)Nc1cc(C(F)(F)F)ccc1Cl)c1ccccc1,8.2% (inactive)
15,CCOc1ccc(/C=C2\CCc3ccccc3C2=O)cc1,10.2% (inactive)
16,COc1cc(OC)cc(C(=O)O/N=C(\N)c2cccc(C)c2)c1,4.9% (inactive)
17,COc1ccccc1Cn1c(=S)[nH]c2ccc(Br)cc2c1=O,7.2% (inactive)
18,CC[C@@H](C(=O)[C@@H](C)[C@@H](O)[C@H](C)CCc1ccc(C)c(O)c1C(=O)O)[C@H]1O[C@](CC)([C@H]2CC[C@](O)(CC)[C@H](C)O2)C[C@@H]1C,169% (inactive)
19,COc1ccc(C(=O)CC(=O)C(=O)Nc2ccccc2OC)cc1,19.3% (inactive)
20,S=c1[nH]c2cc(-c3ccccc3)ccc2o1,114% (inactive)
21,CN(C)c1oc(-c2ccccc2[N+](=O)[O-])nc1C#N,16.4% (inactive)
22,CN(C(=S)NC(=O)c1ccccc1)C1CCCCC1,29.8% (inactive)
23,O=C(NC(=S)N1CCCc2ccccc21)c1ccc(Br)cc1,49.6% (inactive)
24,Cc1ccc(Cc2c[nH]c(=S)s2)cc1,76.4% (inactive)
25,COC(=O)c1ccc(NC(=S)NC(=O)c2cc(-c3ccccc3)nc3ccccc23)cc1,28.9% (inactive)

row,Compound,activity change vs negative control
1,O=C(CN1C(=O)S/C(=C\c2cc(Cl)c(O)c(Cl)c2)C1=O)Nc1ccccc1,-7.3% (active)
2,COc1ccc(-c2oc3ccccc3c(=O)c2OC(C)=O)cc1,38.6% (inactive)
3,C/C(=N\Nc1nc(C)c(C)s1)c1ccc([N+](=O)[O-])cc1,31.5% (inactive)
4,S=c1[nH]c(-c2ccc(Cl)cc2)cs1,140% (inactive)
5,CSC(=S)N/N=C/c1ccccc1,71% (inactive)
6,COC(=O)c1ccc(C(=O)NC(=S)Nc2nc3c(s2)CCCC3)cc1,37.8% (inactive)
7,CCN(CC)C(=S)NC(=O)c1ccc(OC)c(Br)c1,16.8% (inactive)
8,Cc1cc(C(=O)NP(=O)(N2CCOCC2)N2CCOCC2)c(C)n1-c1ccc(Br)cc1,-0.1% (active)
9,Nn1c(SCC(=O)Nc2ccccc2F)nnc1C1CCCCC1,10.9% (inactive)
10,Cn1ncc2c(NNC(=O)c3ccc(O)cc3)ncnc21,-3.1% (active)
11,CCn1c(SCC(N)=O)nc2sc3c(c2c1=O)CCCC3,60.6% (inactive)
12,O=C(CCc1ccccc1)NC(=S)Nc1cc(C(F)(F)F)ccc1N1CCOCC1,-15.9% (active)
13,O=C(COc1ccc(Cl)cc1Cl)NC(=S)Nc1ccccc1C(=O)O,10.9% (inactive)
14,CC1Cc2ccccc2N1C(=S)NC(=O)c1ccc(Cl)cc1Cl (stereo not given),83.8% (inactive)
15,O=C(COc1ccc2c3c(c(=O)oc2c1)CCC3)N[C@@H](Cc1ccccc1)C(=O)O,31.1% (inactive)
16,COC(=O)C1=NN(C(=O)c2cccc(Br)c2)C(O)(c2ccc(Cl)cc2)C1 (stereo not given),158% (inactive)
17,CN(CC(=O)Nc1ccc(Cl)cc1)C(=O)c1cccc(S(=O)(=O)NCc2ccccc2)c1,-2.7% (active)
18,O=c1ccc(N=Nc2ccccc2)ccc1O,109% (inactive)
19,CCOc1ccc(C(=O)NC(=S)N(Cc2ccccc2)Cc2ccccc2)cc1,15.8% (inactive)
20,COc1ccccc1CC(=O)Nc1ccc(OC)c(OC)c1,9.2% (inactive)
21,Cc1[nH]n(-c2cccc3ccccc23)c(=O)c1/C=N/c1sc2c(c1C#N)CCC2,23.1% (inactive)
22,CCOC(=O)C(=CNc1ccc(N2CCOCC2)cc1)C(=O)OCC,29.7% (inactive)
23,CCOc1ccccc1C(=O)NC1CC2CCCC(C1)N2Cc1nnnn1Cc1ccco1 (stereo not given),-2.8% (active)
24,Cc1ccccc1NC(=O)CN1C(=O)S/C(=C\c2ccc(-c3cc(C(=O)O)ccc3C)o2)C1=O,10.7% (inactive)
25,O=C(Cn1c(=O)c2cccn2c2ccccc21)NCCc1ccc(Cl)cc1,-3.5% (active)

# Source: PubChem BioAssay AID1946 (Johns Hopkins Ion Channel Center, 2009)
